About 83,000 compounds went through this panel and 20% of them were active in at least one assay; those are over-represented in the sample as a whole.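 The endpoint reported here, percent growth, reads 100 for growth as untreated, 0 for no net growth and -100 for all cells dead.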 A number with no mark means an inactive call. Activity calls are given as the source filed them. How the source made its calls: active means growth percent below 10; inactive means the rest.
Columns and labels:
Assay in all cases: NCI-60 one-dose screen, 48 h (100 = growth as untreated, 0 = no growth, -100 = all killed)
Conditions in all cases: 10 µM unless noted
SK-MEL-2 melanoma = test system: SK-MEL-2 melanoma
EKVX NSCLC = test system: EKVX NSCLC
SN12C renal = test system: SN12C renal
UO-31 renal = test system: UO-31 renal
TK-10 renal = test system: TK-10 renal
ACHN renal = test system: ACHN renal
CAKI-1 renal = test system: CAKI-1 renal
A498 renal = test system: A498 renal
CCRF-CEM leukemia = test system: CCRF-CEM leukemia
MOLT-4 leukemia = test system: MOLT-4 leukemia

Structure (SMILES)	growth (SK-MEL-2 melanoma)	growth (EKVX NSCLC)	growth (SN12C renal)	growth (UO-31 renal)	growth (TK-10 renal)	growth (ACHN renal)	growth (CAKI-1 renal)	growth (A498 renal)	growth (CCRF-CEM leukemia)	growth (MOLT-4 leukemia)
CCN(CC)CCOc1ccc(/C(=C(\C)c2ccc(OC)c(F)c2)c2ccc(Cl)cc2)cc1	95.9%	96.5%	83.5%	75.6%	82.6%	89.8%	67.2%	102%	60.2%	70.8%
C=CC(=O)Nc1cccc(C)c1Nc1cc(-c2cccnc2Cc2c(C)c(OC)cc(OC)c2C)ncn1	-29% (active)	82.1%	30.1%	51%	-8.59% (active)	29.7%	36.4%	-4.92% (active)	-0.444% (active)	-7.26% (active)
CCCCCCNc1cc(C)nc2ccc(OC)cc12	73.7%	65.7%	67.9%	40.4%	80.4%	76.4%	70.9%	22%	60.7%	50.4%
Cn1ccnc1C(=O)/C=C/c1ccc(C(=O)Nc2ccc(S(F)(F)(F)(F)F)cc2)cc1	62.7%	26.3%	7.07% (active)	28.5%	48.8%	42.5%	23.9%	38.4%	3.4% (active)	-5.05% (active)
N#Cc1c(N)n2c(nc1=Nc1ccc(Cl)cc1)sc1cc(Cl)ccc12	69.8%	62.3%	88.4%	61.3%	108%	91.3%	75.5%	91.1%	92%	27.8%
Cc1nc(-c2ccccc2)cc2c(O)c(C(=O)N/N=C/c3ccc(N(C)C)cc3)[nH]c(=O)c12	99.7%	82.5%	82%	84.2%	88.8%	67.5%	99.4%	93.9%	96.7%	22.9%
Cc1nc2ccc(C(=O)NCc3cc(C(=O)O)c(C)o3)cc2nc1C	102%	105%	96.5%	82.8%	97.6%	99.4%	86.2%	106%	97.1%	106%
C=C1C(=O)O[C@H]2[C@H]1CC/C(COC(=O)/C=C\C(=O)NCc1ccc(Cn3c(=O)sn(-c4ccc(Cl)cc4)c3=O)cc1)=C\CC[C@@]1(C)O[C@@H]21	-64.7% (active)	-74.8% (active)	-96.1% (active)	-100% (active)	-85.1% (active)	-100% (active)	-69.9% (active)	-15.8% (active)	-22.9% (active)	-36.7% (active)
N#Cc1c(N)nc2c(nnn2-c2cccc(C(F)(F)F)c2)c1N	91.2%	29.1%	87.7%	58.2%	90.2%	87.7%	77.2%	97.7%	87.9%	75.8%
C=C(C)[C@@H]1CC[C@]2(C(=O)NCC(=O)O)CC[C@]3(C)[C@H](CC[C@@H]4[C@@]5(C)Cc6c([nH]c7ccccc67)C(C)(C)[C@@H]5CC[C@]43C)[C@@H]12	92.4%	84.7%	72.2%	55.4%	103%	87.4%	78.5%	77.2%	72.8%	78.4%
COc1ccc(-n2nnc(C(=O)NCCc3c[nH]c4ccc(F)cc34)c2C)cc1	91.6%	102%	103%	83.5%	96.2%	102%	91.7%	100%	87.9%	87.9%
N#Cc1c(N)n2c(nc1=Nc1ccc([N+](=O)[O-])cc1)sc1cc(Cl)ccc12	99.4%	84.3%	89.4%	75.2%	148%	90.7%	85.2%	102%	83.6%	93.4%
COc1cccc(/C=C2\COc3ccc(O)cc3C2=O)c1OC	96.4%	92.8%	44.4%	58.6%	89.3%	54.6%	63.4%	90.7%	2.69% (active)	32.9%
CC(=O)Nc1cccc(C2=CC(c3ccc(C)cc3)n3ncnc3N2)c1 (stereo not given)	103%	102%	101%	79.7%	110%	96.7%	106%	93.9%	110%	87.9%
O[C@H]1CO[C@H]2[C@@H]1OC[C@@H]2Oc1ccc(Nc2ccnc(Nc3ccc(O[C@H]4CO[C@H]5[C@@H]4OC[C@@H]5O)c(Cl)c3)n2)cc1Cl	4.23% (active)	25.2%	-2.74% (active)	6.06% (active)	28.5%	20.3%	27.3%	22.7%	7.39% (active)	5.65% (active)
c1ccc2c(c1)nc(-n1ccnc1)c1nc3ccccc3n12	88.7%	74.1%	52.6%	46.1%	72.4%	32.3%	56%	79.7%	78%	74.9%
C=C1C(=O)O[C@H]2[C@H]1CC/C(Cn1cc(CNCCc3c[nH]c4ccc(Cl)cc34)nn1)=C\CC[C@@]1(C)O[C@@H]21	52.3%	84.1%	58.6%	80.1%	0.209% (active)	54%	48.2%	90%	-29.6% (active)	0.755% (active)
O=C1N/C(=N/O)S/C1=C/c1cn(-c2ccccc2)nc1-c1ccccc1	100%	87.7%	96.1%	57.5%	108%	100%	77.2%	85.6%	91.6%	91.9%
Nc1ccc2c(S(=O)(=O)O)ccc(S(=O)(=O)O)c2c1	103%	103%	95.3%	81.6%	108%	96.4%	95.6%	116%	56.5%	80.3%
CC12CC(C#N)CCC1O2 (stereo not given)	116%	120%	105%	96%	119%	101%	111%	121%	92.4%	96.2%
O=S(=O)(NCCNc1cc(-c2c(-c3cccc(O)c3)nc3sccn23)ccn1)c1ccc(Br)cc1	79.5%	56.8%	45.3%	-1.33% (active)	83.2%	56.7%	39%	51.1%	39.9%	32.9%
CCCCCCCC/C=C\CCCCCCCC(=O)Oc1cccc2cccnc12	140%	95.1%	88.9%	88.3%	120%	103%	-0.06% (active)	121%	96.3%	80.3%
NC(=O)c1c(NC(=O)c2ccccn2)sc2c1CCC(=O)C2	37.8%	33.8%	25.9%	4.56% (active)	38.3%	5.89% (active)	-2.09% (active)	86.1%	12.7%	81.6%
O=C(O)c1ccc(CO)o1	92.3%	105%	104%	97.7%	103%	105%	102%	114%	106%	100%
O=C(CCCCCCCn1cc(-c2cccnc2)nn1)Nc1ccccc1-c1ccccc1	87.9%	64.9%	25.8%	62%	84%	54.8%	17%	83.3%	59.9%	47.4%
C=C1C(=O)O[C@H]2[C@H]1CC/C(COC(=O)/C=C\C(=O)NCc1ccc(Cn3c(=O)sn(-c4ccc(OC)cc4)c3=O)cc1)=C\CC[C@@]1(C)O[C@@H]21	-54.2% (active)	-82.9% (active)	-96.4% (active)	-100% (active)	-75.4% (active)	-98.8% (active)	-66.1% (active)	7.18% (active)	-11.4% (active)	-26.4% (active)
C=C1C(=O)O[C@H]2[C@H]1CC/C(COC(=O)/C=C\C(=O)NCc1ccc(Cn3c(=O)sn(-c4ccc(C#N)cc4)c3=O)cc1)=C\CC[C@@]1(C)O[C@@H]21	-64.9% (active)	-56.9% (active)	-93.8% (active)	-100% (active)	-85.1% (active)	-100% (active)	-69.1% (active)	-8.82% (active)	-18.1% (active)	-32.3% (active)

Reference: PubChem BioAssay (NCI)
